The source of these data is the supplement of paper PMC6555819.

In this test the test system is VDR homodimer (NR concentration 270 nM). Briefly: PBM binding z-score (relative to random genomic background probes); higher = stronger binding; sequences stand for … in GC…GCGATTGACAGCGTAGAATGAAGG
The essentials:
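For binding z-scores, the reference was random background probes on custom Agilent 4×180K protein-binding microarrays. These arrays were incubated 1 h with ligand-free nuclear receptor dimers in PBS pH 7.4, 2% milk, 0.02% Triton X-100, 1 mM DTT, 0.2 mg/mL BSA and 0.4 mg/ml salmon testes DNA. Fluorescence was scanned after antibody detection of each partner (one per run) and regression-normalized.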
In turn, CATGCTAGGTCAATGGTCAGCTAAAGCAGCTCGC gave a PBM binding z-score of 0.0964.

Regarding TTACCAAGGTGAAGGTCGTTGACCCCTCTGTAGA, the PBM binding z-score is 1.51.

TTACCAGGGTGAGCTGAGGTCGTTGATCCAACTC: the PBM binding z-score stood at 2.47.

The sequence CCTACTGGGCCCTCAGGTCATTGATATCAACGTT had a PBM binding z-score of 1.17.

With ACTAGCAGGCTAAGGGTCACTCAAGATTAGTCCG, the PBM binding z-score worked out at 1.01.

The sequence TCTTTTAGATCAGCAGGTTAAGAAAGCTGGCCAA displayed a PBM binding z-score of 0.00166.

Regarding AGAATGAGGTTATTAAGTTCAGGGAATTGCGGTC, the PBM binding z-score was determined as 6.33.

As to CGGCCTAGGTCAGGGCCAGTATAGGAGGAACGTT, the PBM binding z-score is -0.395.

As for ACTATTAGTTGACTGAGGGCAACCGATACGACGC, the PBM binding z-score amounted to 1.71.

Consider CATTACGGGTCACGAGGTTATAGCACGACGAGCG, for which the PBM binding z-score turned out to be 2.52.

The sequence CTACCAAGGTGAACAAGGTCATTGATTACTATTC had a PBM binding z-score of 4.4.

Regarding TCTGCTAGTTCAGTTGGTCAGCTAACGAGCTGCC, the PBM binding z-score is -0.523.

GCTAGTTGGTCAGTAAAAGGTCACAAACCGGTCG yielded a PBM binding z-score of 1.71.

The sequence ATCGAGAGGTCGTGAGGTGAGTATACAGAAAGGC registered a PBM binding z-score of 1.87.

CGTCCAAGGTCAAACGTCAGTGAAGAGATGACGG registered a PBM binding z-score of 3.22.

On to ATTTCTAGGTAACCAAGTTCAGTGAATGCCGAAC, for which the PBM binding z-score is 3.08.

CGTCAAAGTTCACGGTAACGTAACAGAAAGCAGC: the PBM binding z-score was found to be 4.02.

Turning to TTACCAAGGTGAAAGGTCGTAGATGCACGCCTTG, the PBM binding z-score was found to be 0.0396.

The sequence ATATCTAGGTAACCAAGTTCAGTGAATGCCGAAC showed a PBM binding z-score of 2.63.

In turn, ATCTCAAGGTAAAGTTCAGTGAAAGATCGATAGA returned a PBM binding z-score of 2.24.

For the sequence CCTACTGGGCCATCAGGGCATTGATATCAACGTT, the PBM binding z-score is -0.114.

Regarding CCTATGAGTTGACCATAAGGGCAACCGAAGCTCG, the PBM binding z-score turned out to be 0.847.

As to TCTGCTAGGTGAGTTGGTCAGCTAACGAGCTGCC, the PBM binding z-score was -0.985.

GGAACGAGGGCAAAGTTGCTAGCATCTGTCGACG returned a PBM binding z-score of 1.46.

The sequence ATCGCTAGGTAAGACTCAGTTCAGTGAAGAACGC yielded a PBM binding z-score of 0.334.

With ATCTCAAGGTAACAAGTTCAGTGAAAGAGAGGAC, the PBM binding z-score was determined as 2.9.

For CCTTACGGCTCACTGACAGGTTATAGCATTTGGA, the PBM binding z-score was -0.0205.

With TCTATTGGTTGAAGGGCAACCGACGAGTCCGTTT, the PBM binding z-score came to 1.24.

TCTATTAGTTGAAGCGCAACCGACGAGTCCGTTT returned a PBM binding z-score of 0.818.

Sequence CGCCCAAGGTCATAGGAGGTCAGTGAAGACAGAT came in with a PBM binding z-score of 3.97.

Take ATATCTAGGTTAAGGGTCATTCAGGTTGGTTCGC: the PBM binding z-score amounted to 4.63.

Consider CAAACTAGGTCACGAAAGGTCAAAGTAGAATGAC, for which the PBM binding z-score came out at 3.78.

Consider ACTATTAGTTGACTTAGGGCAACCGGTACGACGC, for which the PBM binding z-score came to 0.456.

The sequence CAAACTAGGTCAAAGTCAAAGTCGGTTTGTGCCA registered a PBM binding z-score of 1.05.

On to CCTACTGGGCCATTCAGAGGTCATTTATCATATG, for which the PBM binding z-score amounted to 4.04.

In the case of TCATATAGGTAAATGCTAGGTTAAAGTCCGATCT, the PBM binding z-score turned out to be 0.441.

Sequence TTACCAAGGTGAGGGTCGTTGATCCCTCTGTAGA registered a PBM binding z-score of 0.171.

In turn, CCTAGCAGGCCAGGGTCAATCAAGCATTTCGCTT came in with a PBM binding z-score of 1.07.

As to TCTCAAAGTTCAAAGGTAACGTAAGTATCCACAC, the PBM binding z-score was 4.09.

ATATGTAGGTTATCGGGTCATTTAGTTTGCGCAT: the PBM binding z-score was found to be 2.85.
